Out of some 5,500 compounds screened, about 2,000 (36%) were called active. Roughly 18% stayed inconclusive and do not appear here. No stated cut-off is given here; in the data, active means normalized growth mostly below about 0.91 (no sharp cut-off); inconclusive means no clear call, values can overlap the other calls; inactive means mostly above about 0.92. This is one part of the list.
Assay: chemical genetic growth profiling, strain panel (AID 1159580);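 further: tested at 20 µM; growth read once vehicle control cultures reached saturation at 30 °C; 1 = growth at the plate median or of vehicle wells; lower values mean less growth of the strain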
Details: growth OD

Measured: normalized growth

c1ccc(N=Nc2ccccc2)cc1
inactive: S. cerevisiae deletion strains, locus YJR066W, strain TOR1, active compounds read low 0.95 | S. cerevisiae deletion strains, locus YJR075W, strain HOC1, active compounds read low 0.98 | S. cerevisiae deletion strains, locus YKL009W, strain mrt4, active compounds read low 1 | S. cerevisiae deletion strains, locus YKL068W, active compounds read low 1.02 | S. cerevisiae deletion strains, locus YKL085W, strain MDH1 (second series), active compounds read low 1.01 | S. cerevisiae deletion strains, locus YKL085W, strain MDH1, active compounds read low 1.01 | S. cerevisiae deletion strains, locus YKL160W, strain elf1, active compounds read low 0.996 | S. cerevisiae deletion strains, locus YKL190W, strain CNB1, active compounds read low 0.993 | S. cerevisiae deletion strains, locus YKR001C, strain vps1, active compounds read low 0.979 | S. cerevisiae deletion strains, locus YKR026C, strain gcn3, active compounds read low 0.982 | S. cerevisiae deletion strains, locus YKR091W, strain srl3, active compounds read low 0.987 | S. cerevisiae deletion strains, locus YLL001W, strain dnm1, active compounds read low 0.977 | S. cerevisiae deletion strains, locus YLL026W, active compounds read low 0.986 | S. cerevisiae deletion strains, locus YLL041C, strain sdh2, active compounds read low 0.989 | S. cerevisiae deletion strains, locus YLR027C, strain aat2, active compounds read low 0.983 | S. cerevisiae deletion strains, locus YLR039C, strain RIC1, active compounds read low 0.878 | S. cerevisiae deletion strains, locus YLR058C, strain SHM2, active compounds read low 0.992 | S. cerevisiae deletion strains, locus YLR102C, strain apc9, active compounds read low 1.03 | S. cerevisiae deletion strains, locus YLR113W, strain HOG1, active compounds read low 0.978 | S. cerevisiae deletion strains, locus YLR221C, strain rsa3, active compounds read low 0.984 | S. cerevisiae deletion strains, locus YLR258W, strain gsy2, active compounds read low 0.974 | S. cerevisiae deletion strains, locus YLR262C, strain YPT6 (second series), active compounds read low 0.921 | S. cerevisiae deletion strains, locus YLR262C, strain YPT6, active compounds read low 0.887 | S. cerevisiae deletion strains, locus YLR268W, strain sec22, active compounds read low 0.988 | S. cerevisiae deletion strains, locus YLR320W, strain mms22, active compounds read low 0.993 | S. cerevisiae deletion strains, locus YLR330W, strain CHS5, active compounds read low 1.01 | S. cerevisiae deletion strains, locus YLR342W, strain FKS1 (second series), active compounds read low 0.966 | S. cerevisiae deletion strains, locus YLR342W, strain FKS1, active compounds read low 0.994 | S. cerevisiae deletion strains, locus YLR357W, strain rsc2, active compounds read low 0.97 | S. cerevisiae deletion strains, locus YLR370C, strain arc18, active compounds read low 0.996 | S. cerevisiae deletion strains, locus YLR371W, strain rom2, active compounds read low 1.02 | S. cerevisiae deletion strains, locus YLR384C, strain iki3, active compounds read low 0.973 | S. cerevisiae deletion strains, locus YLR418C, strain cdc73, active compounds read low 1 | S. cerevisiae deletion strains, locus YML016C, strain PPZ1, active compounds read low 1.01 | S. cerevisiae deletion strains, locus YML032C, strain rad52, active compounds read low 1.01 | S. cerevisiae deletion strains, locus YML120C, strain ndi1, active compounds read low 0.976 | S. cerevisiae deletion strains, locus YML124C, strain tub3, active compounds read low 1.03 | S. cerevisiae deletion strains, locus YMR058W, strain fet3, active compounds read low 0.99 | S. cerevisiae deletion strains, locus YMR078C, strain ctf18, active compounds read low 1.01 | S. cerevisiae deletion strains, locus YMR125W, strain sto1, active compounds read low 0.978 | S. cerevisiae deletion strains, locus YMR129W, active compounds read low 0.991 | S. cerevisiae deletion strains, locus YMR205C, strain PFK2, active compounds read low 0.952 | S. cerevisiae deletion strains, locus YMR223W, strain ubp8, active compounds read low 1 | S. cerevisiae deletion strains, locus YMR231W, strain pep5, active compounds read low 0.991 | S. cerevisiae deletion strains, locus YMR263W, strain SAP30, active compounds read low 0.972 | S. cerevisiae deletion strains, locus YMR307W, strain GAS1, active compounds read low 0.945 | S. cerevisiae deletion strains, locus YNL067W, strain RPL9B, active compounds read low 0.975 | S. cerevisiae deletion strains, locus YNL071W, strain lat1, active compounds read low 1 | S. cerevisiae deletion strains, locus YNL183C, strain NPR1, active compounds read low 0.904 | S. cerevisiae deletion strains, locus YNL209W, strain ssb2, active compounds read low 0.991 | S. cerevisiae deletion strains, locus YNL233W, strain BNI4, active compounds read low 0.971 | S. cerevisiae deletion strains, locus YNL248C, strain rpa49, active compounds read low 0.993 | S. cerevisiae deletion strains, locus YNL250W, strain rad50, active compounds read low 1.03 | S. cerevisiae deletion strains, locus YNL271C, strain bni1, active compounds read low 1.03 | S. cerevisiae deletion strains, locus YNL298W, strain CLA4, active compounds read low 1 | S. cerevisiae deletion strains, locus YNL307C, strain MCK1, active compounds read low 1 | S. cerevisiae deletion strains, locus YNL322C, strain KRE1 (second series), active compounds read low 0.974 | S. cerevisiae deletion strains, locus YNR049C, strain mso1, active compounds read low 0.994 | S. cerevisiae deletion strains, locus YNR052C, strain pop2, active compounds read low 1.03 | S. cerevisiae deletion strains, locus YOL006C, strain TOP1, active compounds read low 0.974 | S. cerevisiae deletion strains, locus YOL012C, strain htz1 0.782 | S. cerevisiae deletion strains, locus YOL147C, strain pex11, active compounds read low 1.02 | S. cerevisiae deletion strains, locus YOR001W, strain rrp6, active compounds read low 0.991 | S. cerevisiae deletion strains, locus YOR061W, strain CKA2, active compounds read low 1 | S. cerevisiae deletion strains, locus YOR069W, strain VPS5, active compounds read low 1 | S. cerevisiae deletion strains, locus YOR070C, strain gyp1, active compounds read low 0.985 | S. cerevisiae deletion strains, locus YOR080W, strain dia2, active compounds read low 0.974 | S. cerevisiae deletion strains, locus YOR083W, strain WHI5, active compounds read low 0.989 | S. cerevisiae deletion strains, locus YOR106W, strain vam3, active compounds read low 0.987 | S. cerevisiae deletion strains, locus YOR136W, strain idh2, active compounds read low 1.02 | S. cerevisiae deletion strains, locus YOR144C, strain elg1, active compounds read low 1.02 | S. cerevisiae deletion strains, locus YOR184W, strain ser1, active compounds read low 0.912 | S. cerevisiae deletion strains, locus YOR231W, strain MKK1, active compounds read low 0.944 | S. cerevisiae deletion strains, locus YOR265W, strain rbl2, active compounds read low 0.985 | S. cerevisiae deletion strains, locus YOR270C, strain vph1, active compounds read low 1.11 | S. cerevisiae deletion strains, locus YOR290C, strain snf2, active compounds read low 0.998 | S. cerevisiae deletion strains, locus YOR316C, strain cot1, active compounds read low 1.03 | S. cerevisiae deletion strains, locus YPL051W, strain arl3, active compounds read low 0.987 | S. cerevisiae deletion strains, locus YPL055C, strain LGE1, active compounds read low 0.995 | S. cerevisiae deletion strains, locus YPL078C, strain atp4, active compounds read low 0.979 | S. cerevisiae deletion strains, locus YPL106C, strain sse1, active compounds read low 0.98 | S. cerevisiae deletion strains, locus YPL240C, strain hsp82, active compounds read low 0.986 | S. cerevisiae deletion strains, locus YPL256C, strain CLN2, active compounds read low 0.953 | S. cerevisiae deletion strains, locus YPR119W, strain clb2, active compounds read low 1.03 | S. cerevisiae deletion strains, locus YPR141C, strain kar3, active compounds read low 1.03 | S. cerevisiae deletion strains, locus YPR163C, strain tif3, active compounds read low 1.04 | S. cerevisiae deletion strains, locus YPR167C, strain met16, active compounds read low 1.02 | S. cerevisiae deletion strains, strain wtn01, active compounds read low 1.04 | S. cerevisiae strains, strain wild type, active compounds read low 1
